# Compounds without any hit were thinned out: in the full panel of roughly 83,000, 20% have a hit.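 The endpoint reported here, percent growth, reads 100 for growth as untreated, 0 for no net growth and -100 for all cells dead.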 Values without a mark were called inactive. The source made the active and inactive calls.
# System: HCC-2998 colon
# Assay: NCI-60 one-dose screen, 48 h (100 = growth as untreated, 0 = no growth, -100 = all killed)
# Conditions: 10 µM unless noted
# Description: Growth inhibition of the HCC-2998 human tumor cell line is measured as a screen for anti-cancer activity. Cells are grown in 96 well plates and exposed to the test compound for 48 hours. Compounds are tested at a single concentration, which is 10^-5 M for most compounds. The reported endpoint is percent growth (GI% or GIPRCNT), where numbers from 0 - 100% represent growth inhibition, and numbers from -100% - 0 represent cell death. For example, a value of 40 represents 60% growth inhibition. A value of 0 means no net growth occurred over the course of the experiment. A value of -40 indicates 40% of cells at the beginning of the experiment died by the end of the experiment. A value of -100 means all cells are dead at the end of the experiment.
# NCI-60 Human Tumor Cell Lines Screen was performed using the standard one-dose NCI protocol, which is described in more detail at https://dtp.cancer.gov/discovery_development/nci-60/default.htm.
# Compounds with GIPRCNT values below 10 were considered active. Activity score was based on GIPRCNT using the following formula: […]
# Score is 0 for GIPRCNT values of 100 or above, 50 for GIPRCNT values of 0, and 100 for GIPRCNT values of -100.
row,Compound,growth
1,COc1ccc(C(=O)c2cc(OC)c(OC)c(OC)c2)cc1O,12.4%
2,CN1CCN(CCNc2nccc(-c3c(-c4cccc(O)c4)nc4sccn34)n2)S1(=O)=O,88%
3,C=C1C(=O)O[C@H]2[C@H]1CC/C(CNC(=O)C(C)c1ccc(CC(C)C)cc1)=C\CC[C@@]1(C)O[C@@H]21 (stereo not given in full),-5.64% (active)
4,COc1ccc(CC(C)=C(c2ccc(OCCN3CCCCCC3)cc2)c2ccc(OCCN3CCCCCC3)cc2)cc1,-91.8% (active)
5,COc1ccc(C(=O)Cn2c(C(=O)c3ccccc3)nc3ccccc32)cc1,26.5%
6,COc1cc(CC(=O)n2ncc3ccc(N)cc32)cc(OC)c1OC,105%
7,CCCCOc1ccc(/C=N/Nc2cc(C)nc3ccc(Br)cc23)cc1,-53.9% (active)
8,COc1ccc(C(=O)Nc2cccc(C3CCc4c(cc(OC)c(OC)c4OC)O3)c2)cc1 (stereo not given),80.1%
9,N=C1C(c2nc3ccccc3s2)=C(O)CN1c1cc(Cl)cc(Cl)c1,85.8%
10,COC(=O)C(OC(C)=O)C(OC(C)=O)c1ccc(OC)c(OC)c1 (stereo not given),108%
11,COc1cc(C2=NN(C(C)=O)C(c3cc(OC)c(OC)c(OC)c3)C2)ccc1O (stereo not given),-49.3% (active)
12,COc1cc2cc(Oc3cccc(NC(=O)Nc4cc(C(F)(F)F)cc(C(F)(F)F)c4)c3)c(C)nc2cc1OC,21.3%
13,COc1cc2nc(-c3ccc(Cl)cc3)cc(OCCCN3CCCCC3)c2cc1OC,67.7%
14,Cc1c(C)c([N+](=O)[O-])c(C)c([N+](=O)[O-])c1C,112%
15,C#CCNC(=O)c1cccc2c1cc(C)n2-c1nc2c(c(NCc3ccccc3)n1)CCCC2,-84.2% (active)
16,C=C(C)[C@@H]1CC[C@]2(C(=O)N3CCN(C)CC3)CC[C@]3(C)[C@H](CC[C@@H]4[C@@]5(C)C/C(=C/c6cccnc6)C(=O)C(C)(C)[C@@H]5CC[C@]43C)[C@@H]12,77.5%
17,Cc1ccc(CNc2c3ccccc3nc3cc(NC(=O)CCN4CCCC4)ccc23)cc1,-15.8% (active)
18,COc1cc(/C=C/C(=O)c2nc3cc(F)ccc3nc2C)cc(OC)c1OC,-4.35% (active)
19,NCCCCCCNc1cc(-c2cccc(OC(F)(F)F)c2)nc2ccc(N3CCCC3)cc12,-66.5% (active)
20,Cc1cc2c(C(=O)NCC#N)cccc2n1-c1nc2c(c(NCc3ccccc3)n1)CCCC2,-87.6% (active)

row,Compound,growth
1,CCNC(=O)Oc1ccc(/C(=C(\C)c2ccccc2)c2ccc(OCCN3CCCCC3)cc2)cc1,84.9%
2,Nc1ccccc1NC(=O)c1ccc(-n2nc(-c3ccccc3)c3ccccc32)cc1,104%
3,CCCCCN1C=C/C(=C\C(=O)N(C)c2ccc(Oc3ccccc3)cc2)c2ccccc21,86.7%
4,O=C(O)c1ccc2c(c1)C(=O)N(Cc1ccccc1)C2=O,99.2%
5,C[C@H]1[C@H](C)CC[C@]2(C(=O)NCC#CCN3CCN(C)CC3)CC[C@]3(C)C(=CC[C@@H]4[C@@]5(C)Cc6c([nH]c7ccccc67)C(C)(C)[C@@H]5CC[C@]43C)[C@H]12,76.6%
6,COc1ccc(NC(N)=NCCCOc2ccc(F)cc2)cc1,76.3%
7,CCCCCCCCCCCCCCCC[N+]1(C)CCN(SN2CC[N+](C)(CCCCCCCCCCCCCCCC)CC2)CC1,70%
8,NC1[C@H](c2c[nH]c3ccccc23)c2c([nH]c3ccccc23)[C@H]1c1c[nH]c2ccccc12 (stereo not given in full),97.3%
9,O=S(=O)(NCCNc1nccc(-c2c(-c3cccc(F)c3)nc3sccn23)n1)c1ccc(Cl)cc1,83.4%
10,Cc1ccc(S(=O)(=O)NNC(=O)/C(=C\c2ccc(Cl)cc2)c2nc3ccccc3s2)cc1,103%
11,O=C(/C=C/c1ccc(Cl)cc1)c1ccc(NC(=O)N2CCN(c3cc4c(cc3F)c(=O)c(C(=O)O)cn4C3CC3)CC2)cc1,102%
12,COc1ccc(-c2nc(S(=O)(=O)c3ccccc3)c(S(=O)CC(=O)N3CCC(C)CC3)o2)cc1 (stereo not given),90.6%
13,C=C1C(=O)O[C@H]2[C@H]1CC/C(CNC(=O)c1cccc3ccccc13)=C\CC[C@@]1(C)O[C@@H]21,88%
14,CCN(CC)CCn1c(=O)c2cc(OC)c(OC)cc2c2ccc3cc4c(cc3c21)OCO4,74.9%
15,CCOc1cccc(-c2nc(N)nc(Nc3ccccc3SSc3ccccc3Nc3nc(N)nc(-c4cccc(OCC)c4)n3)n2)c1,97.8%
16,C[C@H]1[C@H](C)CC[C@]2(C(=O)Nc3ccc4ncccc4c3)CC[C@]3(C)C(=CC[C@@H]4[C@@]5(C)CCCNC(C)(C)[C@@H]5CC[C@]43C)[C@H]12,-84.4% (active)
17,COc1ccc2[nH]c(=O)c(CN3CCN(c4nccc(-c5ccc(Cl)cc5)n4)CC3)cc2c1,105%
18,CCCOc1ccc(/C=N/Nc2cc(C)nc3ccc(Cl)cc23)cc1,-39.9% (active)
19,NS(=O)(=O)c1ccc(CCN2C(=O)c3cc(Cl)c(Cl)cc3C2=O)cc1,90.2%
20,O=[N+]([O-])c1ccc(NC(=S)N/N=C/c2cc3ccccc3n3nnnc23)cc1,54%

# Reference: PubChem BioAssay (NCI)
